Mot1-301 SUMO = yeast Mot1-301 growth rescue at high temperature, primary screen, SUMOylation pathway inhibitor project, S. cerevisiae, ATP luminescence, 38.5C; AID 2716, 2010; S. cerevisiae Mot1-301 growth rescue; percent above DMSO median, 100 means doubled; 320,000 tested, 1% active; growth rescue, % at 18.8 µM;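 active = every valid replicate shows activation above 250% relative to neutral control wells; inactive = the rest, any valid replicate at or below 250%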;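 also: OY570 slx delta 5 strain wells were the positive control but not used for scaling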
ALR H2O2 inh = inhibitors of human ALR sulfhydryl oxidase, primary screen, biochemical, H2O2 detection, HRP-luminol luminescence, single point. FAD-linked sulfhydryl oxidase ALR (Homo sapiens), P55789. purified ALR, DTT oxidation. inhibition, % (concentration not given with the values). 290,000 tested, 3.8% active. AID 485317, 2010;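 active = mean replicate inhibition above about 79%, with every replicate also reaching it, limit read from the data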
Target sequence (P55789 whole entry, looked up): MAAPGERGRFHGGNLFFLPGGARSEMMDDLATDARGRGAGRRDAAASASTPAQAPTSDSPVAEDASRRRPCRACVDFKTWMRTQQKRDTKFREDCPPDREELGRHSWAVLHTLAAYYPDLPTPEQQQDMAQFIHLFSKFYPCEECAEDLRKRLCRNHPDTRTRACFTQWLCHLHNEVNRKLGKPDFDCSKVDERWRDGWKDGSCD
HIF activator = HIF pathway transcriptional activators, primary screen, cell-based, U2OS HRE-luciferase, luminescence; U2OS HRE-luciferase reporter; normalized: DMSO 0%, desferrioxamine 100%; activation, % at 7.5 µM (by protocol); 300,000 tested, 0.32% active; AID 1910, 2009;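 active = mean activation of at least 10% of the iron chelator positive control signal, with at least half of replicates also reaching 10%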
AI-2 QS mod = Vibrio harveyi AI-2 quorum sensing modulators, primary screen, JMH597 strain, luminescence/OD600 ratio | Vibrio harveyi JMH597 AI-2 luminescence/OD600 ratio, 9 h; stronger effect = lower value; strain lacks LuxN and CqsS sensors; 0 = neutral-control median | activity change, % at 7.5 µM | 300,000 tested, 0.4% active; in the data active = activity change below about -75%, passing the limit was not always enough;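 also: luminescence divided by OD600 gain over 9 h not by final OD600 alone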
Mot1 SUMO dose = growth restoration of Mot1-301 yeast on galactose, dose response, SUMO pathway inhibitor project, whole organism, S. cerevisiae, ATP luminescence, cherry-picked samples; shares compounds with Mot1-301 SUMO; S. cerevisiae Mot1-301 galactose growth, 24 h; -100 = growth of slx-deleted rescue strain; growth activity, percent, % at 42 µM; 2,300 tested, under 10 active;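 active = Signal drops as the depositor expects, and the fitted half-maximal dose is no more than ten times the top valid tested dose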;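 also: more negative values mean stronger growth rescue toward the control strain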
* hit, by the source's call; ? = inconclusive; / = no result shown; + = active, no number; ! = not confirmed by another sample; [ ] = dose if it differs, or a comment. A selection: hits, their analogues and other compounds. The true share with any hit is near 4.8%.

SMILES	Mot1-301 SUMO	ALR H2O2 inh	HIF activator	AI-2 QS mod	Mot1 SUMO dose
C/C(=N\NC(=O)c1cccc(N/N=C(\C)c2ccc([N+](=O)[O-])cc2)c1)c1ccc([N+](=O)[O-])cc1	540*	-4	0	20	1
CCCCOC(=O)/C(=C/C=C/c1ccccc1)NC(=O)c1ccccc1	815*	-6	0	0	-1
CCN(CC(=O)Nc1c(F)cccc1F)C(=O)c1cnccn1	109	18	0	26	/
Cc1ccccc1-c1nnc(CN2CCC(C)CC2)o1	403*	-3	2	18	0
CC1CCC2(CC1)NC(=O)N(CC(=O)N1CCN(S(=O)(=O)c3ccc4c(c3)CCC4)CC1)C2=O (configuration not stated)	1	11	/	/	/
CCOC(=O)c1ccc(CNC(=O)C2CCCCC2C(=O)OCC(F)(F)F)o1 (configuration not stated)	+	1	-9	34	0
Cc1ccc(N2C(=O)/C(=C/c3cccnc3)SC2=S)cc1	14	-4	2	8	/
O=C(Nc1cc(S(=O)(=O)N2CCCC2)ccc1Cl)c1cc(F)c(F)c(F)c1F	-12	1	/	/	/
O=C(c1cc(Cl)c(=O)n(Cc2ccc(Cl)cc2)c1)N1CCOCC1	658*	2	0	20	0
N#CC1=C(N)Nc2ncnn2C1c1ccc([N+](=O)[O-])cc1 (configuration not stated)	599*	16	0	10	0
Cc1cccc(/C=N/NC(=O)NC23CC4CC(CC(C4)C2)C3)n1	-8	/	1	14	/
CC(C)CCn1c(=O)c2ccccc2c2ccccc2c1=O	+	1	/	12	0
Cc1ccc(NC(=O)COC(=O)c2csc3c2CCC(C)C3)cc1S(=O)(=O)N1CCCCC1 (configuration not stated)	+	-8	-1	3	0
O=C(c1cc(-c2ccc(Cl)cc2)n(-c2ccc(Cl)cc2)n1)N1CCOCC1	399*	62	0	13	0
Cc1nnc(NC(=O)c2ccc(-c3cccc(C(F)(F)F)c3)o2)s1	+	-5	/	/	0
CC(=O)Nc1cccc(OCC(O)Cn2c(C)nc3ccccc32)c1 (configuration not stated)	655*	-2	0	7	0
COCC(=O)N1CCC(Oc2ccc(C(=O)N(C)CCCC3CCCC3)cc2)CC1	-11	-52	-1	24	/
O=C(Cc1ccc([N+](=O)[O-])cc1)OCc1c(F)cccc1Cl	12	-1	-1	11	/
O=C(NCCc1ccccc1)c1cccc(N2CCCC2=O)c1	-4	-1	0	39	/
Cc1c(Cl)c([N+](=O)[O-])nn1CCCC(=O)N1CCN(c2ccccc2)CC1	-8	?	0	18	/
COCCN(C(=O)c1ccc(C)o1)c1c(N)n(CC(C)C)c(=O)[nH]c1=O	-7	0	/	/	/
CN(C(=O)c1ccncc1)c1nnc(-c2cnccn2)s1	365*	-25	0	1	0
O=c1[nH]c(N2CCOCC2)nc2ncn(Cc3ccccc3)c12	6	-8	0	9	/
CS(=O)(=O)Nc1ccccc1C(=O)NCCSCc1ccccc1	523*	-10	0	1	0
CN1CCC(Oc2ccccc2Sc2ccccc2)CC1	74	-12	-2	37	/
SMILES	Mot1-301 SUMO	ALR H2O2 inh	HIF activator	AI-2 QS mod	Mot1 SUMO dose
CN1C(C(=O)Nc2ccccn2)=C(O)c2sccc2S1(=O)=O	982*!	-12	0	10	0
Cc1cc(C)c(C(=O)COC(=O)c2cc([N+](=O)[O-])ccc2N2CCOCC2)cc1C	21	3	0	9	/
CCCNC(=O)c1cc(S(=O)(=O)N2CCc3ccccc32)cn1C	9	-15	0	4	/
COc1ccc(-c2nnc(SCC(C)C)o2)cc1	584*	/	1	5	1
O=C(/C=C/c1ccccc1F)c1cccc([N+](=O)[O-])c1	-39	9	0	5	/
COC(=O)[C@@]12CCCCN1[C@H](c1ccc(-c3ccc(C(C)=O)cc3)cc1)[C@@H]1C(=O)N(C)C(=O)[C@@H]12	737*	-9	0	22	1
CCCOc1ccc(/C=N/Nc2ccccc2[N+](=O)[O-])c(O)c1	-32	5	-1	18	/
COCC1CCCN(C(=O)c2cc(COc3ccc4ncccc4c3)on2)C1 (configuration not stated)	-20	-7	1	13	/
O=C(CCCC(=O)N(CC(=O)NC1CCCC1)c1cccc(F)c1)Nc1ccccn1	362*	-8	-1	26	1
Cc1cccc(CN2C(=O)CSc3ccc(C(=O)NC4CC4)cc32)c1	-8	-6	0	-5	/
c1csc(CNc2nc3ccccc3n2CCN2CCOCC2)c1	-6	16	0	5	/
O=C(Nc1ccccc1)c1ccc(Br)c(S(=O)(=O)Nc2ccccn2)c1	8	-13	0	12	/
CC1Sc2ccc(S(=O)(=O)N3CCC(C(=O)NCC(C)c4ccccc4)CC3)cc2NC1=O (configuration not stated)	0	-5	-1	-3	/
Cc1cc2cc(C)c3nnc(SCC(=O)NCc4ccc5c(c4)OCO5)n3c2cc1C	-11	-2	-1	25	/
O=C(Cn1nnc2ccccc21)c1ccc(Cl)cc1	-19	-3	2	10	/
O=C(CSc1nnc(-c2ccccc2Cl)o1)Oc1ccc(Br)cc1	501*	-8	0	3	0
O=C(CCN1C(=O)[C@@H]2Cc3ccccc3CN2C1=O)N[C@@H](C(=O)O)c1ccccc1	-12	-27	0	23	/
CCN(CC)CCNc1ncnc2c1[nH]c1ccc(OC)cc12	+	-3	-1	15	1
Nc1ncnc2nc(SCC(=O)N3CCN(c4ccccc4)CC3)[nH]c12	+	72	-1	15	0
COc1cc(SC)ccc1C(=O)Nc1cc(C)c(OCC(=O)N2CCOCC2)c(C)c1	562*	-5	1	30	0
CCN(CC)S(=O)(=O)c1ccc(S(=O)(=O)N2CCC(C(=O)NC3CCN(Cc4ccccc4)CC3)CC2)cc1	634*	3	-1	15	0
O=C(NCc1ccccc1)c1cccc(COc2ccccc2Cl)c1	0	-2	-10	18	/
